CDK5 p35 inh: inhibitors of human CDK5/p35 kinase; Q00535+Q15078; Recombinant CDK5/p35, ADP-Glo luminescence, 60 min; inhibition, % at 10 µM; 330,000 compounds, 0.01% hits;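 active = highest replicate inhibition of at least 50% and at least 75% of replicates reaching 50%; inconclusive = only one of the two criteria met; inactive = both criteria failed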;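 also: plate controls were DMSO neutral control for no effect and GW8510 at 10 µM for full effect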
SMARCA2 activ: activators of SMARCA2 function | MG213 cells, MMTV-luciferase reporter, dexamethasone, overnight | activation, % at 9.1 µM | 370,000 compounds, 1% hits | AID 652017; in the data active = activation above about 7.8%;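 also: 0% = vehicle wells and 100% = reference activator wells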
dFosB act: enhances mouse delta FosB homodimer DNA binding; activation, % at 25 µM; 340,000 compounds, 0.99% hits; purified delta FosB, TAMRA-CDK5 oligo fluorescence polarization; percent of positive-control signal above neutral wells;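 active = mean activation above about 17%, with every replicate also reaching it, limit read from the data, passing the limit was not always enough; inconclusive = only one of the two conditions met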
Target sequence (P13346 whole entry, looked up): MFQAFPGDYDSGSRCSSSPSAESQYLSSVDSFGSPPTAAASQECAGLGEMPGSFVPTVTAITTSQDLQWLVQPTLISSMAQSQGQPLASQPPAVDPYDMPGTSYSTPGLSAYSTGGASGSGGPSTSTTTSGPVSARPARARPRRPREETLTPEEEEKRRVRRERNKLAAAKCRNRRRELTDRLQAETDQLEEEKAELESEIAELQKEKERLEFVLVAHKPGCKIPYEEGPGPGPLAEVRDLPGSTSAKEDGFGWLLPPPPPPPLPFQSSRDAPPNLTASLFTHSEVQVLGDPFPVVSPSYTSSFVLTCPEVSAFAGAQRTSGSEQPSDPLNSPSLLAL
esBAF inh: SWI/SNF esBAF complex inhibition; reporter increase, % at 12.5 µM; mouse ES cells, Bmi1-luciferase knock-in reporter, 24 h; 100% = twice the neutral-well signal; 350,000 compounds, 2% hits; in the data active = activation above about 40%; inconclusive = no clear call, values can overlap the other calls;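 also: 0% = median of the plate's neutral control wells and 100% = double that signal; a rise in the Bmi1 reporter signal indicates esBAF inhibition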
Rtt109 Vps75: blocks Candida albicans Rtt109/Vps75 acetyltransferase activity; purified Rtt109/Vps75, ThioGlo CoA-SH fluorescence, 4 h; 330,000 compounds, 0.16% hits; inhibition, % at 34.9 µM; Q5AAJ8; AID 540336;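 active = inhibition of at least 50% in every replicate; inconclusive = best replicate reaches 50% inhibition but some replicates fall short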
Target sequence (Q5AAJ8 whole entry, looked up): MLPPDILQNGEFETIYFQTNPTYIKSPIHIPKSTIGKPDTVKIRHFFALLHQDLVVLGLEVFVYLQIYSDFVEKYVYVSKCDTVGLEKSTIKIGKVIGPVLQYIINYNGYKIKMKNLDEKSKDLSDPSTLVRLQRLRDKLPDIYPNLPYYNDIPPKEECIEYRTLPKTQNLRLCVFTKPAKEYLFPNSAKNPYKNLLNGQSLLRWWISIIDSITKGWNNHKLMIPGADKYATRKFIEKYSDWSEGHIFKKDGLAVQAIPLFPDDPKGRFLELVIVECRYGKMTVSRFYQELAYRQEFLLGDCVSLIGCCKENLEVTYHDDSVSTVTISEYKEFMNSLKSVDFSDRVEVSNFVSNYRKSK
Dyrk1A ADPGlo: inhibitors of rat Dyrk1A kinase; Q63470; ADP-Glo luminescence, NFATc1 peptide; inhibition, % at 12.5 µM; 310,000 compounds, 0.43% hits; AID 504441; in the data active = inhibition above about 50%;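 also: plate controls were vehicle with enzyme for no effect and no enzyme for full effect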
SMARCA2 conf: confirmation of SMARCA2 (BRM) function activators; shares compounds with SMARCA2 activ; MG213 cells, MMTV-luciferase with dexamethasone, luminescence, overnight; MG213 cells expressing E1A, Rb sequestered; DMSO wells 0%, reference activator 100%; activation, % at 9.1 µM; 3,500 compounds, 30% hits; AID 652260;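 active = activation above its plate's cutoff, the mean activation of tested wells plus 3 SD, cut at about 7.9% in these data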
VP16 Luc act: counter-screen for SMARCA2 activators: GAL4-VP16 luciferase reporter activation. shares compounds with SMARCA2 activ. HEK293 GAL4-VP16 pG5luc reporter, luciferase luminescence; scaled: DMSO wells 0%, SAHA wells 100%. activation, % at 9.1 µM. 3,500 compounds, 41% hits. AID 686939;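 active = activation above the solvent-only control well mean plus 3 SD, averaged across control plates, cut at about 5.2% in these data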
Starred values were filed as active, the others as inactive; u = inconclusive; x = no result shown. An excerpt weighted towards active compounds, which were near 3.2% of everything screened.

SMILES | CDK5 p35 inh | SMARCA2 activ | dFosB act | esBAF inh | Rtt109 Vps75 | Dyrk1A ADPGlo | SMARCA2 conf | VP16 Luc act
COc1ccc(-c2cn3ccccc3n2)cc1 | 5 | 4 | 2 | -44 | -1 | 14 | x | x
C[C@@H]1CCCCO[C@@H](CN(C)C)[C@@H](C)CN([C@@H](C)CO)C(=O)c2cc(NC(=O)CCC(F)(F)F)ccc2O1 | x | x | x | -2 | x | x | x | x
O=C(Nc1nnc(-c2ccccc2SCc2ccccc2F)s1)Nc1ccccc1F | 0 | 8.3* | -8 | -5 | 2 | -10 | 2 | 2
Cc1ccc(S(=O)(=O)N[C@@H]2CC[C@H](CC(=O)NC3CCCCC3)O[C@H]2CO)cc1 | x | x | x | 9 | x | x | x | x
O=C(CNc1ccc(Br)cc1)c1ccccc1 | 0 | 2 | -2 | 29 | -1 | -1 | x | x
C[C@H](CO)N1C[C@H](C)[C@H](CN(C)C(=O)c2ccccc2)OCCCC[C@H](C)Oc2ccc(NC(=O)Nc3cccc4ccccc34)cc2C1=O | x | x | x | 0 | x | x | x | x
COc1cc(/C=N/NC(=O)c2cc(-c3c(C)nn(-c4ccccc4)c3C)n[nH]2)ccc1O | 1 | 12* | 0 | 22 | x | 7 | 16* | 12*
O=C(C1=C(O)C(=O)N(c2nccs2)C1c1ccccc1)c1cc2ccccc2o1 (configuration not stated) | -1 | 14* | -5 | x | u | x | -1 | 3
O=C(O)c1ccc(C[n+]2c(-c3ccccc3)csc2Nc2ccccc2)cc1 | -1 | 10* | -5 | -28 | 18 | 5 | -2 | 1
CC(=O)C1=C(C)NC(SCC(=O)c2ccc(Cl)c(Cl)c2)=C(C#N)C1c1ccco1 (configuration not stated) | -1 | 8.6* | -4 | -4 | -1 | -4 | -5 | 0
c1ccc(-c2nn3c(-c4ccccc4)nnc3o2)cc1 | x | 0 | x | 18 | x | x | x | x
Cc1cccc(NCCC(=O)c2ccc([N+](=O)[O-])cc2)c1C | -2 | 0 | 5 | 0 | -14 | x | x | x
CCCC(=O)Nc1ccc2c(c1)C(=O)N(C)[C@H]1CC[C@H](CC(=O)O)O[C@H]1CO2 | x | x | x | -5 | x | x | x | x
CN(C)c1ccc(/C=C(/C#N)C(=O)Nc2nc3c(s2)CCN(Cc2ccccc2)C3)cc1 | -1 | 8.9* | -38 | 28 | -5 | -3 | -5 | 6.9*
COc1ccc(-c2ccc(-c3noc(-c4ccccc4)n3)c(OC)n2)cc1 | -2 | 12* | -9 | -5 | 2 | 2 | 2 | 2
Cc1nn(-c2ccccc2)c(C)c1-c1cc(C(=O)N/N=C/c2ccc(O)cc2)[nH]n1 | -3 | 4 | 5 | x | 2 | 10 | x | x
CC(C)(C(=O)c1ccccc1)/[N+]([O-])=C/c1ccc(F)cc1 | -1 | 9.8* | 9 | 8 | -11 | 1 | -1 | -1
C[C@H]1CCCCO[C@@H](CN(C)C(=O)Nc2ccccc2)[C@@H](C)CN([C@@H](C)CO)C(=O)c2cc(NC(=O)C3CCCCC3)ccc2O1 | x | x | x | 5 | x | x | x | x
O=C(N/N=C1\CCc2ccccc21)c1ccccc1O | -1 | 10.0* | 3 | x | 6 | 1 | 5 | 7.4*
C=CCc1ccc(OCCCCN2CCC(C)CC2)c(OC)c1 | -1 | 12* | -14 | x | 18 | x | -6 | 3
CCN(C[C@H]1N[C@@](Cc2ccccc2)(C(=O)OC)[C@H]2C(=O)N(Cc3ccccc3)C(=O)[C@@H]12)C(=O)NC(C)C | 0 | 9.2* | -9 | -1 | -3 | x | -4 | 1
O=C(O)Cn1cc(/C=C/[N+](=O)[O-])c2ccccc21 | 0 | 3 | -3 | x | x | 3 | x | x
O=C(Cn1cc(/C=C\[N+](=O)[O-])c2ccccc21)Nc1ccccc1 | 0 | 17* | -5 | -1 | -4 | -5 | 10.0* | 1
COc1ccc(CN(C)C[C@H]2Oc3ccc(NS(=O)(=O)c4ccccc4)cc3C(=O)N([C@H](C)CO)C[C@@H]2C)cc1 | x | x | x | -4 | x | x | x | x
O=S(=O)(CC(O)COc1ccccc1Cl)c1ccccc1 (configuration not stated) | 0 | 3 | -2 | 6 | -4 | 0 | x | x
SMILES | CDK5 p35 inh | SMARCA2 activ | dFosB act | esBAF inh | Rtt109 Vps75 | Dyrk1A ADPGlo | SMARCA2 conf | VP16 Luc act
COc1cccc(S(=O)(=O)N(C)C[C@H]2Oc3ncc(C#CCN(C)C)cc3C(=O)N([C@@H](C)CO)C[C@@H]2C)c1 | x | x | x | -9 | x | x | x | x
CC(C)C#Cc1ccc2c(c1)O[C@@H](CN(C)C(=O)c1cccnc1)[C@H](C)CN([C@H](C)CO)S2(=O)=O | x | x | x | 6 | x | x | x | x
COc1ccc(OC)c(S(=O)(=O)N2CCC(C(=O)Nc3cccc(C)c3C)CC2)c1 | 1 | 8.4* | 12 | 9 | -7 | -6 | -2 | 1
N#C/C(=C\c1ccc(OCc2ccccc2)cc1)C(=O)Nc1nc2c(s1)CCN(Cc1ccccc1)C2 | x | -1 | -9 | x | -1 | -3 | x | x
Cc1ccnc(NC(=O)Cn2cc([N+](=O)[O-])cn2)c1 | 0 | 16* | -4 | x | 2 | -4 | 7 | 5.8*
C[C@@H]1CN([C@@H](C)CO)S(=O)(=O)c2ccc(C#CC3CCCC3)cc2O[C@H]1CN(C)C | x | x | x | -2 | x | x | x | x
O=C(C1=C(O)C(=O)N(CCc2ccccc2)C1c1ccncc1)c1cc2ccccc2o1 (configuration not stated) | -1 | 2 | -3 | x | 17 | 0 | x | x
Cc1ccc(NCCC(=O)c2cccc([N+](=O)[O-])c2)c(C)c1 | 1 | 8.6* | -8 | u | 2 | -1 | 7 | 3
C[C@H]1CN([C@@H](C)CO)C(=O)c2cc(C#CC3(O)CCCC3)cnc2O[C@H]1CN(C)C(=O)C1CCOCC1 | x | x | x | -9 | x | x | x | x
Cc1n[nH]c(=S)n1/N=C/c1ccc(OCc2ccc(Cl)cc2)cc1 | -1 | 0 | -4 | -10 | -2 | 5 | x | x
C[C@@H]1CN([C@@H](C)CO)C(=O)Cc2cc(NC(=O)Cn3cnnn3)ccc2O[C@H]1CN(C)S(=O)(=O)c1ccc(F)cc1 | x | x | x | -3 | x | x | x | x
CO[C@H]1CN(C)C(=O)c2ccc(NC(C)=O)cc2OC[C@@H](C)N(C(=O)Cc2ccccn2)C[C@@H]1C | x | x | x | 0 | x | x | x | x
CCN1CCN(Cc2nc3ccc([N+](=O)[O-])cc3c(=O)n2-c2ccc(OC)cc2OC)CC1 | 0 | 2 | -11 | x | 0 | -5 | x | x
CN(C)c1nn2c(-c3ccccc3)nnc2o1 | x | 8.8* | x | -2 | x | x | 0 | 3
COc1ccc(-n2c(CN3CCC(C(N)=O)CC3)nc3ccc([N+](=O)[O-])cc3c2=O)c(OC)c1 | 0 | 8.0* | -3 | 4 | 8 | 4 | 1 | 1
C[C@@H]1COc2cc(N3CCC[C@H]3CO)ccc2S(=O)(=O)N1 | x | 8.0* | x | x | x | x | -4 | -1
COc1ccc(-c2nc(-c3ccc(C(=O)O)cc3)no2)cc1 | -3 | 8.4* | -2 | 5 | -1 | 9 | 8.4* | 15*
